Experimental data: PubChem BioAssay (NCATS)
Results filed as inconclusive are left out. A call without a number means that no potency is given here. Calls of active or inactive are those of the source. Unless noted, calls follow the shape of the dose curve; as a rule, active = well fitted curve in the direction sought with a large enough effect; inconclusive = small, poorly fitted or top-dose-only effect, or another doubt; inactive = no such curve, though single readings can be large; an effect the other way counts as inactive or inconclusive.

What was measured:
[1] = target: DNA repair nuclease/redox regulator APEX1 (Homo sapiens) (UniProt P27695); test: qHTS Validation Assay for Inhibitors of the Human Apurinic/apyrimidinic Endonuclease 1 (APE1) (AID 1705;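 also: TAMRA fluorescence gain over two minutes as APE1 cuts a quenched THF abasic duplex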)
Outline: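 qHTS, 1536-well. APE1 + cpd 15 min RT → 50 nM TAMRA/BHQ-2 THF-abasic dsDNA substrate → kinetic fluorescence, 3 reads/60 s; delta(read3−read1) = reaction progress. No-enzyme buffer = negative control.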

[2] = target: Endonuclease 4 (Escherichia coli (strain K12)) (UniProt P0A6C1); test: Counterscreen for APE1 Inhibitors: qHTS Validation Assay for Inhibitors of Endonuclease IV (AID 1708)
Outline: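 Concentration-response counterscreen run identically to the APE1 assay: 15 min room-temperature preincubation of 2 nM enzyme with compound, reaction started with 50 nM quenched abasic DNA, progress taken from kinetic fluorescence.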

[3] = qHTS for differential inhibitors of proliferation of Plasmodium falciparum line 3D7 (AID 1876);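 also: parasite growth measured after three days of culture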
[4] = qHTS for differential inhibitors of proliferation of Plasmodium falciparum line D10 (AID 1877);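 also: parasites grown with compound for 72 h before DNA staining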
[5] = qHTS for differential inhibitors of proliferation of Plasmodium falciparum line W2 (AID 1883); conditions: Potency: Plasmodium falciparum W2 proliferation inhibition;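 also: potency is read from the fitted curve at half-maximal effect; parasites grown with compound for 72 h before lysis and staining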
[6] = qHTS for differential inhibitors of proliferation of Plasmodium falciparum line HB3 (AID 1886); conditions: Potency: Plasmodium falciparum HB3 proliferation inhibition;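 also: parasites grown with compound for 72 h before SYBR Green readout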
[7] = qHTS Assay for Modulators of Human Peripheral Myelin Protein 22 (PMP22) Expression/Activity (AID 1967; active = well fitted curve in the direction sought with a large enough effect in the signal ratio; the % refers to the signal ratio)
Outline: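 Luminescence ratio of Pmp22 promoter-driven green luciferase to EF-alpha-driven red luciferase, in engineered mouse MSC80 Schwann cells, served as read-out. Compounds were incubated 24h; untreated cells defined 0% Activity; curves were classified by r2, magnitude and activity.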

[8] = target: ATP-dependent DNA helicase Q1 (Homo sapiens) (UniProt P46063); test: qHTS Validation Assay for Inhibitors of RecQ-Like Dna Helicase 1 (RECQ1) (AID 2353)
Outline: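 50 nM RECQ1T1 preincubated 15 min with compound in Tris pH 8.0 buffer with MgCl2, DTT, Tween-20 and 2.5 ug/ml poly(dI-dC); started with 200 nM TAMRA/BHQ-2 forked duplex and 2 mM ATP. Unwinding read as fluorescence (525/598 nm), two reads 2 h apart.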

[9] = Validation screen for inhibitors of Lassa infection (AID 463096; calls by dose curve)
[10] = Validation screen for small molecules that induce DNA re-replication in MCF 10A normal breast cells (AID 463097); also: nearly all actives have a fitted effect of over 60% in size
Outline: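 Image-based qHTS: normal breast cells are incubated with compound for 48 hr, stained with Hoechst, and scanned for total nuclear fluorescence. Compounds raising the fraction of nuclei with elevated DNA content count as re-replication inducers.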

[11] = Quantitative high throughput screen for delayed death inhibitors of the malarial parasite plastid, 96 hour incubation (AID 488745); also: nearly all actives have a fitted effect of over 70% in size
Outline: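 Luciferase-expressing P. falciparum in erythrocytes (2% hematocrit, 0.1% parasitemia) incubated with compound for 96 h at 37 C, 5% CO2, in RPMI 1640 with 0.5% Albumax. Growth inhibition read as decreased luminescence.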

[12] = target: M-phase phosphoprotein 8 (Homo sapiens) (UniProt Q99549); test: qHTS Validation Assay for Inhibitors for MPP8 Chromodomain Interactions with Methylated Histone Tails (AID 488949);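 also: 50 nM MPP8 with 50 nM peptide preformed then compounds added for 30 min; AlphaScreen signal from MPP8 chromodomain bound to biotinylated H3K9me3 peptide; top concentration of the series differs between compounds; nearly all actives have a fitted effect of over 55% in size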
Outline: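 50 nM MPP8 + 50 nM b-H3K9me3 peptide, PBS pH 7.4/0.01% Tween-20, 30 min RT; + cpd 30 min RT; + AlphaScreen donor/Ni-chelate acceptor beads 10 ug/mL final, 30 min dark; luminescence read.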

[13] = target: Thyrotropin receptor (Homo sapiens) (UniProt P16473); test: qHTS Assay for Antagonists of the Thyroid Stimulating Hormone Receptor (AID 488980)
Outline: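 Readout is cAMP by HTRF competition between cellular cAMP and cAMP-d2 for a cryptate-labelled antibody. Antagonism was assessed in TSHR-transfected HEK293 cells stimulated with 4 nM TSH (EC80, final) in the presence of RO 20-1724.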

[14] = target: Thyrotropin-releasing hormone receptor (Homo sapiens) (UniProt P34981); test: qHTS for Small Molecule Agonists and Allosteric Enhancers of Human TRH Receptor: Validation Screen for Agonists (AID 493127;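 active = calcium activation more than 3 SD above the typical response in the agonist read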); conditions: TRH receptor agonist cell assay; at 2 µM; stronger effect = higher value
Outline: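 TRHR cells loaded with fluo-8 calcium dye; FDSS kinetic fluorescence (Ex 480/Em 530) read at 1 s/cycle after 23 nL compound addition. Agonist-mode calcium response recorded before the 10 nM TRH (EC20) addition.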

[15] = target: Galactokinase (Homo sapiens) (UniProt P51570); test: qHTS Validation Assay for Inhibitors of Human Galactokinase (GALK) (AID 493189)
Outline: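 5 nM GALK / 100 uM galactose / 35 uM ATP, 20 mM HEPES pH8.0, 5 mM MgCl2, 60 mM NaCl, 1 mM DTT, 0.01% BSA (final). RT 1 h; Kinase-Glo Plus luminescence.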

[16] = Validation screen for small molecules that induce DNA re-replication in SW480 colon adenocarcinoma cells (AID 504364)
Outline: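 SW480 cells (250/well) exposed 48 h at 37 C, 5% CO2, then Hoechst-stained 40 min. Nuclear DNA content imaged by fluorescence scanning (405 nm excitation, 500-530 nm emission); re-replication scored as increased nuclei with elevated intensity.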

[17] = target: Voltage-gated inwardly rectifying potassium channel KCNH2 (Homo sapiens) (UniProt Q12809); test: qHTS Assay for Small Molecule Inhibitors of the Human hERG Channel Activity (AID 588834);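 also: top concentration of the series differs between compounds; lower thallium flux fluorescence means stronger hERG block; nearly all actives have a fitted effect of over 50% in size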
Outline: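 hERG-BacMam U2OS, 2000 cells/well; 0.7X FluxOR loading 1 hr RT dark; cpd ~10 min 37 °C; stim buffer; FDSS fluorescence 2 min @ 1 s; AC50 Hill fit.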

[18] = qHTS for differential inhibitors of proliferation of Plasmodium falciparum line 7G8 (AID 1815);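 also: potency is read from the fitted curve at half-maximal effect; parasite growth measured after three days of incubation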
[19] = qHTS for differential inhibitors of proliferation of Plasmodium falciparum line GB4 (AID 1816); conditions: Potency: Plasmodium falciparum GB4 proliferation inhibition;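 also: potency is read from the fitted curve at half-maximal effect; parasite growth measured after 72 h incubation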
[20] = target: RecQ-like DNA helicase BLM (Homo sapiens) (UniProt P54132); test: qHTS Validation Assay for Inhibitors of Bloom's syndrome helicase (BLM) (AID 2364)
Outline: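 BLM 50 nM in 25 mM Tris-HCl pH 8.0, 5 mM NaCl, 2 mM MgCl2, 1 mM DTT, 0.01% Tween-20, 2.5 ug/ml poly(dI-dC); 15 min cpd preinc, RT. Start: 200 nM forked DNA + 2 mM ATP (final). TAMRA read, 2 reads 2 h apart.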

[21] = target: Catechol O-methyltransferase (Homo sapiens) (UniProt P21964); test: Confirmatory Screen for Target Class Profiling of Small Molecule Inhibitors of Methyltransferases (AID 1745852); conditions: MTase-Glo luminescence, SAH detection, recombinant enzyme; measured here: COMT max response; stronger effect = lower value
[22] = target: Guanidinoacetate N-methyltransferase (Homo sapiens) (UniProt Q14353); test: as above; conditions: MTase-Glo luminescence, SAH detection, recombinant enzyme; activity change, negative = inhibition: at 85.7 µM (top of the series) unless noted
[23] = target: Nicotinamide N-methyltransferase (Homo sapiens) (UniProt P40261); test: as above; conditions: MTase-Glo luminescence, SAH detection, recombinant enzyme; measured here: NNMT max response; stronger effect = lower value
[24] = target: Phenylethanolamine N-methyltransferase (Homo sapiens) (UniProt P11086); test: as above; conditions: MTase-Glo luminescence, SAH detection, recombinant enzyme; measured here: PNMT max response; stronger effect = lower value
Chain of Phenylethanolamine N-methyltransferase (Homo sapiens) (P11086 whole entry, looked up): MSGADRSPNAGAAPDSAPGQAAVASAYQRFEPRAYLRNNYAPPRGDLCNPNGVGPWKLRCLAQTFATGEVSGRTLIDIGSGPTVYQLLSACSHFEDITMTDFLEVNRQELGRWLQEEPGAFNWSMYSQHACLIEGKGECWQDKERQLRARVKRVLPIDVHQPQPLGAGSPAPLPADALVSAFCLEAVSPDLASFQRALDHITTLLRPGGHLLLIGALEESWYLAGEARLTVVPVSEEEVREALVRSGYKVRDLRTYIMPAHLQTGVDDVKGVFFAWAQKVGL

Chain of Thyrotropin-releasing hormone receptor (Homo sapiens) (P34981 whole entry, looked up): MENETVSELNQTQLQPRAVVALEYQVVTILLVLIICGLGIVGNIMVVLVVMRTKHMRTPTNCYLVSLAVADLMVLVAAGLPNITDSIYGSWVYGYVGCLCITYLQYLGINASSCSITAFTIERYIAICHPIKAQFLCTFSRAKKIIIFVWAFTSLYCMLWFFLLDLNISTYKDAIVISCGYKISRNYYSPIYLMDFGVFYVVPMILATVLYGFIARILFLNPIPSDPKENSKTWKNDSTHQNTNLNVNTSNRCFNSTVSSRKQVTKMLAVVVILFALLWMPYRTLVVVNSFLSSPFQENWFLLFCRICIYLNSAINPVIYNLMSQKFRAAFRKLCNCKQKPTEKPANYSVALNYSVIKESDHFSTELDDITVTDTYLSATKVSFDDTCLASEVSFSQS
Chain of M-phase phosphoprotein 8 (Homo sapiens) (Q99549 whole entry, looked up): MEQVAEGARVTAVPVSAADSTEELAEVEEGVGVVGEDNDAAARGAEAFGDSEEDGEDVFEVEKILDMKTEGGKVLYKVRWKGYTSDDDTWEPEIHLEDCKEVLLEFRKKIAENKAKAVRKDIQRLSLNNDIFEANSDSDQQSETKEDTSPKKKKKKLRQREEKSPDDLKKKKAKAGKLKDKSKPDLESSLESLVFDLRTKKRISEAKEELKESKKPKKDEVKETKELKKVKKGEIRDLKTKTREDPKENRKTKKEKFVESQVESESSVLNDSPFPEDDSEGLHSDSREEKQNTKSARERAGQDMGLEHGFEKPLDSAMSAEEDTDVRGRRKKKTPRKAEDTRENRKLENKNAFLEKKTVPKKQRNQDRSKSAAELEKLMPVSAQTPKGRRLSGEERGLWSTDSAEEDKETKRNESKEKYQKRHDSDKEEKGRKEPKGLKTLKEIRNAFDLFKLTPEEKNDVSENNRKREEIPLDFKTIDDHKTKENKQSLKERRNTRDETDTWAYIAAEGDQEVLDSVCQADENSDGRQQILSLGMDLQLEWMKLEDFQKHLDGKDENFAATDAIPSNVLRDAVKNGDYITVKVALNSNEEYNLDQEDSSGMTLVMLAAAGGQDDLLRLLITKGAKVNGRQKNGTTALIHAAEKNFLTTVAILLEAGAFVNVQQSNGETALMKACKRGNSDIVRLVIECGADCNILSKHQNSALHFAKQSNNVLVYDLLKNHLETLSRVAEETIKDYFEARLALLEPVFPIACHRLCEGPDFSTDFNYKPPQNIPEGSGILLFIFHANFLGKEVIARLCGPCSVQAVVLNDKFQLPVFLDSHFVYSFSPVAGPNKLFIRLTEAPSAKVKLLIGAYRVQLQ
Chain of ATP-dependent DNA helicase Q1 (Homo sapiens) (P46063 whole entry, looked up): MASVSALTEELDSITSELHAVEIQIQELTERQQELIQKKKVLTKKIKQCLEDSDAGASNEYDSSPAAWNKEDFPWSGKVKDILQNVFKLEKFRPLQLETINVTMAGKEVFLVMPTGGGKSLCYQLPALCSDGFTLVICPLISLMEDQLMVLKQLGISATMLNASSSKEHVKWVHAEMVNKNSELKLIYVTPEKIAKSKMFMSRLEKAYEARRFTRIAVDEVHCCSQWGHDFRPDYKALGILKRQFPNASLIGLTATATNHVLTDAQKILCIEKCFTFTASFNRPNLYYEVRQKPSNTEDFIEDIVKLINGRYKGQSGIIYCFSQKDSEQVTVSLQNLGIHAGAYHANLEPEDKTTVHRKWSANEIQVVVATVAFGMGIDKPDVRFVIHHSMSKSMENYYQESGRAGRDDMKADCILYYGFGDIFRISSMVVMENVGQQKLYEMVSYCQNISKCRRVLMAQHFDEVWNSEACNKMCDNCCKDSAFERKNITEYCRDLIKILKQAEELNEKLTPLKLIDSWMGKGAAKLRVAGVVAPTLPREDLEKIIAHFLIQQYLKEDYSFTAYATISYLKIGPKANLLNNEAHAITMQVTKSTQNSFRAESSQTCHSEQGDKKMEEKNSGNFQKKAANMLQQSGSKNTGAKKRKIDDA
Chain of Thyrotropin receptor (Homo sapiens) (P16473 whole entry, looked up): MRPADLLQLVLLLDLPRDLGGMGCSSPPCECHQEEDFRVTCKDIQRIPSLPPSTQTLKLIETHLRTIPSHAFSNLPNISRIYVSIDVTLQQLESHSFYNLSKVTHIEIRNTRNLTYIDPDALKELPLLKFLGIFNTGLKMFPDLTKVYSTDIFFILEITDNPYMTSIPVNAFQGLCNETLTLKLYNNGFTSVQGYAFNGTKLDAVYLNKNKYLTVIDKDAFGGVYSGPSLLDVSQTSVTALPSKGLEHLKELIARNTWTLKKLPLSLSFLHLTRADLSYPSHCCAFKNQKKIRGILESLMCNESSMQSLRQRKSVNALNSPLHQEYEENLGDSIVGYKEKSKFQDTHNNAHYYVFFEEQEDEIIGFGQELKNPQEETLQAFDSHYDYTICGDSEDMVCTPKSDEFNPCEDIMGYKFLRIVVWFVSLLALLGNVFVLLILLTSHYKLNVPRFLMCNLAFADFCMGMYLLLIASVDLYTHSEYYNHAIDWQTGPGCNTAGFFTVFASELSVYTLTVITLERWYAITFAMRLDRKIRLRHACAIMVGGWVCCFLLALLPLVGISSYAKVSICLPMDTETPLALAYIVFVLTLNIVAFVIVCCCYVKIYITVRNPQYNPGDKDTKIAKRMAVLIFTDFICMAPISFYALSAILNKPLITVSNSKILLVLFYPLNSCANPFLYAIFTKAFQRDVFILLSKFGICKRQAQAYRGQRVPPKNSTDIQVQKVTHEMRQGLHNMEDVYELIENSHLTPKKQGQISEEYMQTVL
Chain of Voltage-gated inwardly rectifying potassium channel KCNH2 (Homo sapiens) (Q12809 whole entry, looked up): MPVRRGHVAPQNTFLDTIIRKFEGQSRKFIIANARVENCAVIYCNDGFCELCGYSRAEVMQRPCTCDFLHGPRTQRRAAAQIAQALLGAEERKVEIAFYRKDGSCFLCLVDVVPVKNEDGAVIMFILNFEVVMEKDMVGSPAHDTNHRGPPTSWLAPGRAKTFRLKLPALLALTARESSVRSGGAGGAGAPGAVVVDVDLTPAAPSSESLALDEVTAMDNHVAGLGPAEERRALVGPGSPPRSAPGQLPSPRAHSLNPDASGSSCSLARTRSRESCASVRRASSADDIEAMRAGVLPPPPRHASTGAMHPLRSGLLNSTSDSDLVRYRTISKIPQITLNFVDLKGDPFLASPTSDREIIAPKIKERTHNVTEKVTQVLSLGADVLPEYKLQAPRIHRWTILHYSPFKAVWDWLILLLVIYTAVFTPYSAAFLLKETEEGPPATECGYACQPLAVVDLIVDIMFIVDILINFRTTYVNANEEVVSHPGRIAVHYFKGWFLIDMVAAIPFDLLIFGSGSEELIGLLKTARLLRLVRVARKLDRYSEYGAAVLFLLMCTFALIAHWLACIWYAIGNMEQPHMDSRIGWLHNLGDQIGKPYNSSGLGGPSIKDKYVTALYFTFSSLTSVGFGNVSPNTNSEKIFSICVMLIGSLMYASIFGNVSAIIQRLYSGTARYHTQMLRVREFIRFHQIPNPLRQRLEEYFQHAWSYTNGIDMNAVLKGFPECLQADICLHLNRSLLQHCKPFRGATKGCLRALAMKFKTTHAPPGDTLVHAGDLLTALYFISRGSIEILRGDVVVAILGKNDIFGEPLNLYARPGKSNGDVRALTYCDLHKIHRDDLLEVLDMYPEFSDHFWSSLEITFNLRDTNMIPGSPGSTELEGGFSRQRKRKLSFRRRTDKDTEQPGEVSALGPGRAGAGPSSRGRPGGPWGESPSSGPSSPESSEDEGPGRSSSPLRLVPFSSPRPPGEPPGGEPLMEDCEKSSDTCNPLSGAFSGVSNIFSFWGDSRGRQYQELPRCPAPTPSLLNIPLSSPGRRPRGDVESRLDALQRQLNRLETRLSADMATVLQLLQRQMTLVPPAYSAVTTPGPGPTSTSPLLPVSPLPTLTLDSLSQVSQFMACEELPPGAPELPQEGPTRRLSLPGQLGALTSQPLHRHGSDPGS
Chain of DNA repair nuclease/redox regulator APEX1 (Homo sapiens) (P27695 whole entry, looked up): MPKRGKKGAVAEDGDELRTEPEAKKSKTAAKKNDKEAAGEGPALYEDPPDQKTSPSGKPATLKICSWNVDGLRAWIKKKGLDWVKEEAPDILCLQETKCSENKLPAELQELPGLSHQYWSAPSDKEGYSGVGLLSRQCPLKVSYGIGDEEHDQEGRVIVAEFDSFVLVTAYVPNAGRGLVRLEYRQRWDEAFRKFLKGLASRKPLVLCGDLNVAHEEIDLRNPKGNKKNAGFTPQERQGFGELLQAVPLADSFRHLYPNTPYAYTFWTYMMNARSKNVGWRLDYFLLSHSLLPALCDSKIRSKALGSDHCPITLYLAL
Chain of Galactokinase (Homo sapiens) (P51570 whole entry, looked up): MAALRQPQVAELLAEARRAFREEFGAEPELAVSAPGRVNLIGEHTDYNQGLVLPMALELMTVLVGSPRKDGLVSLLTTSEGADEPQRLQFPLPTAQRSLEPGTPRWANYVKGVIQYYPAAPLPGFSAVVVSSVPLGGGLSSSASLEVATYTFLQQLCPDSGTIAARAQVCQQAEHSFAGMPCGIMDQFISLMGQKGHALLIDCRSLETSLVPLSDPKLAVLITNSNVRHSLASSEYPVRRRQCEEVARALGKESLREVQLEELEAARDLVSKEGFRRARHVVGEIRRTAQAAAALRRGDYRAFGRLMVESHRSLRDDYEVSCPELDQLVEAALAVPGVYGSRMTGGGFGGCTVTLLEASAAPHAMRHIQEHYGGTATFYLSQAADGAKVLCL

CCCN1CCC[C@@H](c2cccc(C#N)c2)C1
Potency [1]: inactive | Potency [2]: inactive | Potency [3]: inactive | Potency [4]: inactive | Potency [5]: 11.2 µM (active) | Potency [6]: inactive | outcome [7]: inactive | outcome [8]: inactive | Potency [9]: inactive | Potency [10]: inactive | Potency [11]: inactive | Potency [12]: inactive | outcome [13]: inactive | activation [14]: 1.31% (inactive) | outcome [15]: inactive | outcome [16]: inactive | Potency [17]: inactive

CCCN1CCCC(c2cccc(O)c2)C1 (stereo unspecified)
Potency [1]: inactive | Potency [2]: inactive | Potency [18]: 8.91 µM (active) | Potency [19]: 12.6 µM (active) | Potency [3]: inactive | Potency [4]: inactive | Potency [5]: 8.91 µM (active) | Potency [6]: inactive | outcome [7]: inactive | outcome [8]: inactive | outcome [20]: inactive | Potency [9]: inactive | Potency [10]: inactive | Potency [11]: inactive | Potency [12]: inactive | outcome [13]: inactive | activation [14]: -4.62% (inactive) | outcome [15]: inactive | outcome [16]: inactive | Potency [17]: inactive

CC(=O)c1cccc(NC(=O)NC[C@H]2C[C@@H]3CCN2C[C@@H]3c2cc(-c3ccc(F)cc3)nc(C)n2)c1
activity [21]: 2.65% | activity change, negative = inhibition [22]: 5.17% [at 57.3 µM] | activity [23]: -9.36% | activity [24]: 3.37%
